The results in this text go back to PubChem BioAssay.

Activity calls are given as the source filed them.

Assay [1] has as its target Albumin (Bos taurus) (UniProt P02769). Description: bovine serum albumin binders on microarray, profiling panel, artefact control for SMM control protein annotation, biochemical, small-molecule microarray, Alexa647 label, 635/667 nm fluorescence (AID 1118).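 Also: score merges 667 nm emission intensity and signal-to-noise per printed compound spot.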 As to conditions: BSA-A647 binding, fluorescence 635 nm, higher = more signal.
Assay [2] can be described thus: small-molecule microarray binders of probe aXIP, primary screen, biochemical, NeuroSMM set, 635/667 nm fluorescence (AID 1119).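 Also: probe is the protein aXip251-270 applied at 1 µg/mL to compound-printed slides; binding of probe to printed compounds measured as 667 nm fluorescence plus signal to noise.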 As to conditions: higher = more signal, called active from +8 up or from −8 down.
Assay [3] is described as follows: small-molecule binders of probe aNOTCH3, primary screen, biochemical, small-molecule microarray, 635/667 nm fluorescence (AID 1120).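 Also: probe is a biotin-tagged antibody raised against NOTCH3 rather than NOTCH3 protein; score merges spot fluorescence near 667 nm with spot signal to noise.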 As to conditions: higher = more signal.
The nature of assay [4]: small-molecule binders of probe aNOTCH2, primary screen, biochemical, small-molecule microarray, 635/667 nm fluorescence (AID 1121).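 Also: score merges feature fluorescence read at 667 nm with its signal to noise.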 As to conditions: higher = more signal.
Assay [5] concerns the target Carbonic anhydrase 2 (Homo sapiens) (UniProt P00918). Nature of the assay: CAII small-molecule binders, profiling panel, biochemical, small-molecule microarray, Alexa647-labelled CAII (AID 1122). As to conditions: CAII-A647 binding fluorescence, higher = more signal.
The nature of assay [6]: COS7 lysate on small-molecule microarray, probe aHis, 635 nm (AID 1123).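 Also: z-score combines 667nm fluorescence intensity with signal-to-noise per printed compound spot.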 As to conditions: COS7 cell lysate, fluorescence, higher = more signal.
Assay [7] is described as follows: compound binding in COS7 lysate, probe aLAP1, primary screen, cell lysate, small-molecule microarray (AID 1124).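 Also: lysate comes from COS7 cells expressing LAP1 and is applied at 0.3 µg/mL; score merges spot fluorescence near 667 nm with signal-to-noise over triplicate slides.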 As to conditions: probe aLAP1, fluorescence, higher = more signal.
Assay [8] concerns Sam68 (KHDRBS1). Nature of the assay: Sam68 small-molecule binders, primary screen, biochemical, small-molecule microarray, 635 nm fluorescence (AID 1125).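 Also: score merges 667 nm channel intensity with signal to noise over triplicate slides.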 As to conditions: small-molecule microarray binding, higher = more signal.
Assay [9] deals with Chordin-like protein 2 (CHRDL2). Nature of the assay: CHRDL2 small-molecule binders, primary screen, biochemical, small-molecule microarray, 635 nm fluorescence (AID 1126).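 Also: printed compound slides probed with Chrdl2 protein at 4 µg/mL for 1 h at 4 C; score merges 667 nm emission intensity with signal to noise over three replicate slides.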 As to conditions: small-molecule microarray binding, fluorescence 635 nm; higher = more signal.
Assay [10] deals with Concanavalin-A (Canavalia ensiformis) (UniProt P02866). Nature of the assay: ConA small-molecule binders, primary screen, artefact control for SMM control protein annotation, biochemical, small-molecule microarray, Alexa647 label, 635 nm (AID 1127).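 Also: z combines 667 nm emission intensity with signal-to-noise across three replicate slides.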 As to conditions: ConA-A647 binding fluorescence, higher = more signal.
Concanavalin-A (Canavalia ensiformis), sequence (P02866 whole entry, looked up): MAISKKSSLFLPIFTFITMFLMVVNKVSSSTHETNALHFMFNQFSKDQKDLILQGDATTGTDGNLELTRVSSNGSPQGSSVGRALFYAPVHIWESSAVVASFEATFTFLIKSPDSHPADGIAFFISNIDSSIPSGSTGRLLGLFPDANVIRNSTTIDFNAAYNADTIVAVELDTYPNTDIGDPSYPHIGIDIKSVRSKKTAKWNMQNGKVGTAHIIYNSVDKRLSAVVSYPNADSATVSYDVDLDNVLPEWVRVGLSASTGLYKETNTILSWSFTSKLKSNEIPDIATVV
The nature of assay [11]: anti-His antibody binders, primary screen, artefact control for SMM control protein annotation, biochemical, small-molecule microarray, 635 nm fluorescence (AID 1128).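 Also: score merges feature fluorescence with signal-to-noise for each printed compound spot.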 As to conditions: anti-His Alexa647 antibody binding, higher = more signal.
Assay [12] deals with Human papillomavirus type 1a E7 protein (residues 1-88). Description: HPV1a E7 small-molecule binders, primary screen, biochemical, small-molecule microarray, residues 1-88, 635 nm (AID 1129). As to conditions: small-molecule microarray binding, fluorescence 635 nm; higher = more signal.
The target in assay [13] is Focal adhesion kinase 1 (Homo sapiens) (UniProt Q05397). Nature of the assay: small-molecule microarray binders of FAK, primary screen, biochemical, 635/667 nm fluorescence, BSA, DTT (AID 1130).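 Also: composite of spot emission at 667 nm and signal to noise over triplicate slides.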 As to conditions: PTK2 binding, 635 nm fluorescence, higher = more signal.
Focal adhesion kinase 1 (Homo sapiens), sequence (Q05397 whole entry, looked up): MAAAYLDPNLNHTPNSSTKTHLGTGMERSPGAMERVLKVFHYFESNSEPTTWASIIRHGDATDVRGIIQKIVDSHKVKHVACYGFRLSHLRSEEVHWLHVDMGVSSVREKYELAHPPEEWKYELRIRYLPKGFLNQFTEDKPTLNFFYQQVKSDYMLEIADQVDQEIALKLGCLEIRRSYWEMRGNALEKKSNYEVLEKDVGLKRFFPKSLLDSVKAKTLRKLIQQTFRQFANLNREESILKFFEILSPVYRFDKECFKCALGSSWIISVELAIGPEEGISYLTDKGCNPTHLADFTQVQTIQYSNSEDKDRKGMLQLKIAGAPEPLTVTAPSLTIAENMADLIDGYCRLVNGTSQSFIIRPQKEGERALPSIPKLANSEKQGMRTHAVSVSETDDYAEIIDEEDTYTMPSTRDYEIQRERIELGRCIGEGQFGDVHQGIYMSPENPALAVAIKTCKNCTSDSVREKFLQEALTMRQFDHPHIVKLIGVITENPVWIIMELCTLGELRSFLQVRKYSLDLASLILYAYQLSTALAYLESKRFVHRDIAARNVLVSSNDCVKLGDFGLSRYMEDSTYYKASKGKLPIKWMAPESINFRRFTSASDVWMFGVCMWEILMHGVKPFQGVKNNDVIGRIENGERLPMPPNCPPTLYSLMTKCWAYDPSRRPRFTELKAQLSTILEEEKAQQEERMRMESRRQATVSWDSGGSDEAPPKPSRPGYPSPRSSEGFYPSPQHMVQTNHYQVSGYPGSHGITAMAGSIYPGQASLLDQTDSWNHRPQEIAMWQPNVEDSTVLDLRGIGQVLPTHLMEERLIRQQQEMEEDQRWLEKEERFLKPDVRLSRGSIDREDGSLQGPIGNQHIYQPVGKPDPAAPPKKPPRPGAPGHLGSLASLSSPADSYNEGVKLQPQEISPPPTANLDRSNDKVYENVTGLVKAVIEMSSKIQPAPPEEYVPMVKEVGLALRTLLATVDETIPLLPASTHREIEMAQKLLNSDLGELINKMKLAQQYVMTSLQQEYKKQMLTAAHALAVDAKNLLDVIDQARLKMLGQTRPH
Assay [14] concerns Fibrinogen (Alexa647-labelled). Nature of the assay: fibrinogen binders on compound microarrays, profiling panel, artefact control for SMM control-protein annotation, biochemical, small-molecule microarray, 635/667 nm fluorescence (AID 1131).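 Also: z-score merges 667 nm fluorescence with per-spot signal-to-noise over triplicate slides.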 As to conditions: fibrinogen-A647 binding fluorescence, higher = more signal.
The target in assay [15] is Follistatin (Homo sapiens) (UniProt P19883). Nature of the assay: follistatin binders on small-molecule microarrays, primary screen, biochemical, small-molecule microarray, 635/667 nm fluorescence (AID 1132). As to conditions: FST binding, 635 nm fluorescence, higher = more signal.
Follistatin (Homo sapiens), sequence (P19883 whole entry, looked up): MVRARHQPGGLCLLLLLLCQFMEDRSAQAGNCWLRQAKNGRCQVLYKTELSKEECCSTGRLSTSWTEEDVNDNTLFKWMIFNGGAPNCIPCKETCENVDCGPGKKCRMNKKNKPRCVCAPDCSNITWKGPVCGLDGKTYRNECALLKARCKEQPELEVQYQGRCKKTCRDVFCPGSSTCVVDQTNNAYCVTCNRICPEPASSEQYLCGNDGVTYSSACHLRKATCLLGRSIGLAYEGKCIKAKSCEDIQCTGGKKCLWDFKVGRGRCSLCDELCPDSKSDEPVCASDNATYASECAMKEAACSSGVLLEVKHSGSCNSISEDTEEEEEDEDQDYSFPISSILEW
The target in assay [16] is Fibroblast growth factor 2 (Homo sapiens) (UniProt P09038). Nature of the assay: FGF2 binders on small-molecule microarrays, primary screen, biochemical, small-molecule microarray, 635/667 nm fluorescence (AID 1133). As to conditions: small-molecule microarray binding, FGF2, fluorescence 635/667; higher = more signal.
Fibroblast growth factor 2 (Homo sapiens), sequence (P09038 whole entry, looked up): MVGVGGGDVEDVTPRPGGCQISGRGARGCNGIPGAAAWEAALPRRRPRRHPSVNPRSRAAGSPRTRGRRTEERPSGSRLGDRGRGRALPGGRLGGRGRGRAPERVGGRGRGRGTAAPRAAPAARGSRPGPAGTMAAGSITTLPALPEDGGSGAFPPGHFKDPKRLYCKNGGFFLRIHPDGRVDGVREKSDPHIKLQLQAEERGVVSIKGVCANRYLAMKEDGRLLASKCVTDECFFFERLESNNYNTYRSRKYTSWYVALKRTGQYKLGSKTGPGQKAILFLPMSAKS
A short description of assay [17]: mitochondrial membrane potential change in A549 cells, profiling panel, cell-based, JC-1 fluorescence, basal, 24 h, 100 nL (AID 1138).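 Also: A549 lung adenocarcinoma cells under basal conditions with no added stimulus; test concentration not given here.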 As to conditions: higher = more signal.
For assay [18], the system named is Lefty1. Description: Lefty1 binders on small-molecule microarrays, primary screen, biochemical, small-molecule microarray, 635/667 nm fluorescence (AID 1139). As to conditions: small-molecule microarray binding, fluorescence 635/667; higher = more signal.
For assay [19], the system named is wheat germ agglutinin (Triticum aestivum), Alexa647-labelled. Description: wheat germ agglutinin binders on compound microarrays, profiling panel, artefact control for SMM control-protein annotation, biochemical, small-molecule microarray, 635/667 nm fluorescence (AID 1140).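 Also: score merges 667 nm feature emission with signal to noise over triplicate slides.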 As to conditions: WGA-A647 binding, 635 nm fluorescence, higher = more signal.
The target in assay [20] is Luciferin 4-monooxygenase (Photinus pyralis) (UniProt P08659). Nature of the assay: firefly luciferase enzyme inhibitors, primary screen, biochemical, luminescence, purified enzyme, 2006 set (AID 1141).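 Also: cell-free assay with purified firefly luciferase at 100 ng per well in PBS; test concentration not given here.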 As to conditions: SteadyGlo luminescence, 30 min, higher = more signal, called active from +8 up or from −8 down.
Luciferin 4-monooxygenase (Photinus pyralis), sequence (P08659 whole entry, looked up): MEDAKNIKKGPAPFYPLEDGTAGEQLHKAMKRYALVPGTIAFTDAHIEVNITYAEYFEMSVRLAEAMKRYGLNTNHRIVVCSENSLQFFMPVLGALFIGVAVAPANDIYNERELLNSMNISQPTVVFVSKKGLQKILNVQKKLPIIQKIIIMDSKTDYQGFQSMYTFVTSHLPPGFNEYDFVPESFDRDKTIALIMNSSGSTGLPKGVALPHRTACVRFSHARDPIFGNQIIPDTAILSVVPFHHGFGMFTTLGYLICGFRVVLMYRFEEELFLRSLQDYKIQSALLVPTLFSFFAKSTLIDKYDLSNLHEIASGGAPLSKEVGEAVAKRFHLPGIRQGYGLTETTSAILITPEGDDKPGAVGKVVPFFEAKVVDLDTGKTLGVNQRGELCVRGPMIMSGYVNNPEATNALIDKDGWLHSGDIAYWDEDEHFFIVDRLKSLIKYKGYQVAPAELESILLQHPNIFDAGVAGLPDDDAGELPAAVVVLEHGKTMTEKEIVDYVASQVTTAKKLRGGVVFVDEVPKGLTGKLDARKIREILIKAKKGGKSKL

Albumin (Bos taurus), sequence (P02769 whole entry, looked up): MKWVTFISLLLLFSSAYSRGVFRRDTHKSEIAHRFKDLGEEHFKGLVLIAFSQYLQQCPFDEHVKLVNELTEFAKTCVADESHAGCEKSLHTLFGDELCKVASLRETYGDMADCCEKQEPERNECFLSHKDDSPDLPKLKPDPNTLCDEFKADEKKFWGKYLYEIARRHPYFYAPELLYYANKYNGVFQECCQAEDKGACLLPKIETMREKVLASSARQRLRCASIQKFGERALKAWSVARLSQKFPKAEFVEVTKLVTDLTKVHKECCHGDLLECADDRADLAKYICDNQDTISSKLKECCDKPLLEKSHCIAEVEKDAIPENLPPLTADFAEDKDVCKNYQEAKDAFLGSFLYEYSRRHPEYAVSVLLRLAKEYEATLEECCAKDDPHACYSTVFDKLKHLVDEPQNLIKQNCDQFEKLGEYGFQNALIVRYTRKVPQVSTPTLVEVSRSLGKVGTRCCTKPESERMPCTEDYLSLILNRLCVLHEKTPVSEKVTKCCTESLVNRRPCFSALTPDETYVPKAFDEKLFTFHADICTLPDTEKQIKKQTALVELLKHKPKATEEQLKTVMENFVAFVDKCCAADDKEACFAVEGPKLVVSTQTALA

Consider `O=C(OCc1ccccc1)C1=CCC2c3[nH]c4ccccc4c3C(=O)C1N2S(=O)(=O)c1ccccc1[N+](=O)[O-]` (stereo not given), for which the composite z-score in assay [1] is 0.994; in [3] it was 0.6; in assay [4], 0.285; in assay [5], 0.777; in assay [6], 2.61; in assay [7], 0.335. Also, the composite z-score in assay [8] was 1.06; in assay [9], -0.328; in assay [10], 0.996; in assay [11], 1.28; in assay [12] it was 1.26; in assay [13], -0.134. Further, the composite z-score in assay [14] is 0.906; in assay [15], 1.11; in [16], 0.491; in [18], 0.5; in assay [19] it was 0.743. In addition, in [2], the composite Z-score is 0.0421 (inactive). Moreover, the z-score in assay [17] is -2.71; in [20] it was 0.895 (inactive).

Regarding `CC(C)C[C@@H]1NC(=O)[C@@H]2C[C@H](C(=O)NCc3ccc(F)cc3)[C@H](c3cccc(OCCO)c3)N2C1=O`, the composite z-score in [1] was -0.972; in [3], -0.229; in assay [4], -0.166; in assay [5] it was 0.549; in [6] it was 0.558; in assay [7], 1.19. The composite z-score was 0.72 in assay [8]; 0.915 in assay [9]; 0.902 in [10]; 2.05 in assay [11]; 0.135 in [12]; 0.379 in assay [13]. The composite z-score in assay [14] is -0.373; in assay [15], 1.47; in assay [16] it was 1.46; in [18] it was 0.616; in assay [19] it was -0.129. Besides, the composite Z-score in assay [2] is 0.532 (inactive). Further, the z-score was 1.87 in assay [17] and -0.976 (inactive) in assay [20].

For `CCOC(=O)C1=CC[C@@H](c2ccccc2)N(S(=O)(=O)c2ccc(C)cc2)[C@H]1c1ccccc1C`, the composite z-score in assay [1] was 0.767; in [3] it was 0.183; in assay [4], 0.103; in assay [5], 0.743; in [6] it was 0.838; in assay [7], 0.201. The composite z-score is 0.841 in assay [8]; -0.0352 in assay [9]; 0.705 in assay [10]; 0.109 in assay [11]; 0.893 in assay [12]; 0.0769 in assay [13]. Further, the composite z-score was 0.394 in assay [14]; 0.74 in assay [15]; 0.545 in assay [16]; 0.384 in assay [18]; 0.406 in [19]. Besides, the composite Z-score in assay [2] is -0.663 (inactive). In addition, the z-score in [17] is 1.86; in [20], 2.49 (inactive).

With `CCCC[C@@H]1C[C@H]1[C@@H](NC(=O)c1cccs1)c1ccc(-c2ccccc2)cc1`, the composite z-score in assay [1] was 0.1; in assay [3] it was 0.206; in [4] it was -0.14; in [5], 0.254; in assay [6] it was 0.874; in assay [7], -0.202. Also, the composite z-score is 0.393 in assay [8]; 0.0355 in assay [9]; 0.432 in assay [10]; 0.433 in [11]; 0.852 in [12]; 0.0412 in [13]. In addition, the composite z-score in [14] was 0.149; in assay [15] it was 0.552; in [16], -0.292; in [18], 0.361; in [19], 0.849. For the same compound, the composite Z-score in assay [2] was -0.252 (inactive). Further, the results for the z-score in assay [17] and in assay [20] were 0.319 and 1.65 (inactive), respectively.

For `NC(=O)NCC#Cc1ccc2c(c1)[C@]1(C(=O)N2)[C@H](C(N)=O)[C@H]2C(=O)O[C@H](c3ccccc3)[C@H](c3ccccc3)N2[C@@H]1c1ccc(O)cc1`, the composite z-score in assay [1] is -0.0636; in [3] it was 0.286; in [4] it was 0.668; in assay [5], 0.688; in assay [6], 3.15; in [7], 0.505. Further, the composite z-score is 0.652 in assay [8]; -0.034 in assay [9]; -0.279 in assay [10]; -0.407 in assay [11]; -0.655 in [12]; -0.209 in assay [13]. In addition, the composite z-score in [14] is 0.513; in assay [15], 0.336; in assay [16], 0.383; in assay [18] it was -1.01; in [19], 0.623. Also, the composite Z-score in assay [2] is 1.42 (inactive). The z-score in assay [17] is -1.27; in [20], -0.192 (inactive).
